According to paper PMC4336329 (PLoS ONE, 2015):
In all, about 310,000 compounds went through this assay and about 14,000 (4.5%) showed an effect of 50% or more. The effect is printed as a negative number. Shown is part of a subset that was picked to be rich in strong results.

Molecular target: human ether-à-go-go-related gene (hERG) potassium channel (human, UniProt Q12809)
Test: primary screen, population patch clamp on CHO cells stably expressing hERG; higher = less effect of the substance
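Also: peak tail current of the secondary pulse compared with the same well before compound.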

Sequence of human ether-à-go-go-related gene (hERG) potassium channel (Q12809 whole entry, looked up): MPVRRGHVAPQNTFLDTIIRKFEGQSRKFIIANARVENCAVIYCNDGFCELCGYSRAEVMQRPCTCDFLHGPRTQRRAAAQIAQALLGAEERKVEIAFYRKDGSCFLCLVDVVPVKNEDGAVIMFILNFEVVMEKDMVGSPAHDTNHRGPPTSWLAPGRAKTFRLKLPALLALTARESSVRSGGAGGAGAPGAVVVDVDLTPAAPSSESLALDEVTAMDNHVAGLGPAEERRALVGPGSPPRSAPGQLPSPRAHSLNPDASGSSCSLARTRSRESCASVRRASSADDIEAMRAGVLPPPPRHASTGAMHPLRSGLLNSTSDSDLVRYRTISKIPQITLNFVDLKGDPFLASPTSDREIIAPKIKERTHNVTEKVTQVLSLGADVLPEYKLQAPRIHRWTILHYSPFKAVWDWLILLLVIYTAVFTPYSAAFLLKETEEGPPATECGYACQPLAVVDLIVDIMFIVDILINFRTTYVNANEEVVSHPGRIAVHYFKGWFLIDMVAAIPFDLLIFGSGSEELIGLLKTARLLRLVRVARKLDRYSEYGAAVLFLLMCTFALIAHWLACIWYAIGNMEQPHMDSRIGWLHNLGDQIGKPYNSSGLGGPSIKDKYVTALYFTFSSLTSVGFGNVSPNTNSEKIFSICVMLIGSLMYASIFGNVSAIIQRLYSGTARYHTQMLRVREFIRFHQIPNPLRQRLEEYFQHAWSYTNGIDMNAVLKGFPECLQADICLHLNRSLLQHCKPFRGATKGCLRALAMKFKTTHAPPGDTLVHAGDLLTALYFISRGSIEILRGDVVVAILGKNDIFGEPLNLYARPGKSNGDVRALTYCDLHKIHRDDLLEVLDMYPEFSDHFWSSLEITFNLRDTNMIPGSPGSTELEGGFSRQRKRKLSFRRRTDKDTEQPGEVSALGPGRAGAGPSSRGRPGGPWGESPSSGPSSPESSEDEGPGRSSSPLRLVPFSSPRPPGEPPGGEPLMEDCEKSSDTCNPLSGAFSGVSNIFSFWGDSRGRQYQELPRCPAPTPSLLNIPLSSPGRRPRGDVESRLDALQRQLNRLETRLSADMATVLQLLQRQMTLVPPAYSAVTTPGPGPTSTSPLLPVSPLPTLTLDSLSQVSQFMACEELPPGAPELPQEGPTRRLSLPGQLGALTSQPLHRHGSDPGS

Row | Compound | hERG current change (%, negative = inhibition) at 10uM
1 | O=C(NCC(=O)N1CCN(S(=O)(=O)/C=C/c2ccccc2)CC1)c1ccc(Cl)cc1 | -23.1%
2 | CCC(C)n1c(SCC(=O)Nc2ccccc2C(F)(F)F)nc2ccsc2c1=O (stereo not drawn) | -14%
3 | COCCCn1c(=NC(=O)c2ccccc2)c(C#N)cc2c(=O)n3cccc(C)c3nc21 | -71.5%
4 | Cc1cc(C(=O)Nc2cccc(C)c2C)n(-c2ccccc2)n1 | -11.7%
5 | CCOC(=O)c1ccc(NC(=O)NC2CC3CCC(C2)N3Cc2nnnn2Cc2ccco2)cc1 (stereo not drawn) | -21.1%
6 | CCN(CC)S(=O)(=O)c1ccc(NC(=O)Cn2cnc3ccccc3c2=O)cc1 | -32.8%
7 | CC(C)N1CCC(N2CCN(C/C=C/c3ccccc3)CC2CCO)CC1 (stereo not drawn) | -7.17%
8 | CCOCCCNC(=O)CCC(=O)NNc1nc2ccccc2c2nc(-c3ccccc3)nn12 | -47.5%
9 | FC(F)(F)c1cnc(N2CCN(C(=S)NCc3ccccc3)CC2)c(Cl)c1 | -11.3%
10 | O=C(N/C(=C\c1ccc([N+](=O)[O-])cc1)C(=O)N1CCCCC1)c1ccccc1 | -76.9%
11 | CC(C)c1csc(CN2CCN(Cc3ccc(F)c(F)c3)C(CCO)C2)n1 (stereo not drawn) | -19.3%
12 | CC(=O)N(C)c1ccc(NC(=O)c2cnn(C)c2)cc1 | 3.39%
13 | CCNC(=O)CC1C(=O)N(c2cccc(OC)c2)C(=O)N1CCOC (stereo not drawn) | 8.39%
14 | COc1ccc(-n2c(C)cc(/C=C3/SC(=S)N(C)C3=O)c2C)cc1 | 20.7%
15 | COCCN(C(=S)Nc1cc(C)ccc1C)C(C)c1cccnc1 (stereo not drawn) | -25.4%
16 | CCOC(=O)c1ncn2c1CN(C)C(=O)c1cc(F)ccc1-2 | 8.55%
17 | CCN(CC)CCN(C(=O)c1ccc(Br)s1)c1nc2cc3c(cc2s1)OCCO3.Cl | -1.19%
18 | CCCCCOC(=O)Cc1c(O)c2ccccc2[nH]c1=O | 12.8%
19 | O=C(c1ccc(Cl)c(S(=O)(=O)N2CCCC2)c1)N1CCN(c2ncccn2)CC1 | -4.2%
20 | Cc1noc(C)c1CSCC(=O)Nc1cc(S(C)(=O)=O)ccc1Cl | 0.564%
21 | NC(=O)C1CCN(C2=C(NS(=O)(=O)c3ccccc3)C(=O)c3ccccc3C2=O)CC1 | -13.9%
22 | CCOC(=O)c1c(NC(=O)CSc2nnc(CNC(=O)c3ccco3)n2C)sc2c1CCC2 | -50.1%
23 | O=C(Nc1ccccc1OC(F)F)c1cccc(S(=O)(=O)N2CCCC2)c1 | -23.6%
24 | Cc1ccccc1NC(=O)C(Cc1ccccc1)n1cccc1 (stereo not drawn) | -0.159%
25 | COC(=O)C1=C(C)N(CCCC(=O)O)C(=O)NC1c1cccc2ccccc12 (stereo not drawn) | 5.92%
26 | O=C(Cn1cc(SCc2ccc(F)cc2)c2ccccc21)N1CCOCC1 | -29.9%
27 | COc1ccc(OCC(=O)Nc2cc(NC(=O)c3ccco3)ccc2OC)cc1 | 5.23%

Row | Compound | hERG current change (%, negative = inhibition) at 10uM
28 | CC(=O)N1CCN(c2ccccc2NC(=O)c2ccc3ccccc3c2)CC1 | -61.9%
29 | CCOc1ccc2nc(N3CCCCCC3)sc2c1 | -19.2%
30 | CCC(=O)N1CCN(c2ccc(Cl)cc2NC(=O)Cc2ccccc2)CC1 | -46.3%
31 | Cc1ccc(N2CC(C(=O)Nc3cccnc3)CC2=O)cc1 (stereo not drawn) | -9.42%
32 | CCN1CCN(c2nc(N)c([N+](=O)[O-])c(Nc3cccc(C)c3)n2)CC1 | -45%
33 | c1ccc2[nH]c(CSc3ncnc4c3oc3ccccc34)nc2c1 | -21.4%
34 | COc1cc(OC)c(OC)cc1CN(C)CC1CCCN(CCc2ccccc2F)C1 (stereo not drawn) | -2.33%
35 | Cc1ccccc1CSCC(=O)NCCSc1ccccn1 | -3.24%
36 | COCC(=O)Nc1ccc(F)cc1 | 18.6%
37 | CCCNC(=O)C1CCN(S(=O)(=O)c2cccs2)CC1 | 28.1%
38 | O=C(C1=NN[C@@H]2C(=O)N(Cc3ccccc3)C(=O)[C@H]12)c1ccc([N+](=O)[O-])cc1 | -50.2%
39 | Cc1cc(C)nc(-n2nc(C)cc2NC(=O)CN2CCc3ccccc3C2)n1 | -68.7%
40 | COC(=O)c1cc2nc(-c3ccccc3)cc(C(F)(F)F)n2n1 | 19.7%
41 | CN(C)CCN(Cc1ccccc1)S(=O)(=O)c1ccc(-c2ccc(=O)[nH]n2)s1 | -67.4%
42 | Cc1cc(C(=O)Nc2ccc(F)cc2C)n(-c2ccccc2)n1 | 12.6%
43 | COc1ccc(NC(=O)CSc2nnc3ccc(-c4cccnc4)nn23)cc1 | -46.4%
44 | CC1CCCN(CC(O)COC(c2ccccc2)c2ccccc2)C1 (stereo not drawn) | -65%
45 | Cl.N=c1n(CCO)c2ccccc2n1Cc1ccc(Cl)cc1 | -40.1%
46 | O=C(Nc1ccc(S(=O)(=O)N2CCCC2)cc1)c1cccc(OC(F)F)c1 | -54.3%
47 | CCOC(=O)c1cnc2c(cnn2C)c1Oc1ccc(OC)cc1 | -43%
48 | Cc1cc(/C=N/NC(=O)c2ccc(O)cc2)c(C)n1C1CC1 | 20.4%
49 | O=C(c1sc2ccccc2c1Cl)N1CCN(c2ccc(F)cc2)CC1 | -3.54%
50 | O=C(O)c1ccc(NS(=O)(=O)c2cc(Cl)sc2Cl)cc1 | 21.3%
51 | CC(C)/C=C/CN1CCC(Oc2ccc(C(=O)N3CCCC3)cc2)CC1 | -35.3%
52 | COc1ccc(C/C(C)=N/NC(=O)c2ccncc2)cc1 | -7.41%
53 | CCN(CC)c1ccc(/C=N/NC(=O)CNC(=O)c2ccc3c(c2)OCCO3)cc1 | -5.14%
54 | Br.CC1CC(C)CN(CC(=O)c2ccc(OC(F)F)cc2)C1 (stereo not drawn) | -91.5%
